# Data from ChEMBL document CHEMBL3988442, “University of Dundee, Small-Polar-MMV Screening Library” (2021).
# The campaign covered roughly 48,000 compounds. About 13,000 (27%) showed an effect of 50% or more. Some of the results follow.
# Test system: Wolbachia pipientis
# Assay: Anti-Wolbachia Cell-Based Screen
# Type: functional
# Parameters: scale not given: in the data most compounds retested in dose-response had high values
# Conditions: 5 µM
row,SMILES,Percent Effect [%]
1,Cl.Cl.O=C(NCc1cncc2c1CCN(CC1CCOC1)C2)c1ccno1 (configuration not stated),2.196
2,CN1CCc2nc(N(C)C)nc(N3CCC(O)CC3)c2C1,12.64
3,Cn1cccc1C(=O)NCc1cnc2n1CCN(C(N)=O)CC2,-2.634
4,CS(=O)(=O)N[C@@H]1CN(Cc2ccco2)C[C@@H]2CCCO[C@@H]21.O=C(O)C(F)(F)F,1.285
5,Cc1cc(C)c(S(=O)(=O)Nc2c(C)nc(N3CCCC3)nc2C)cc1C,12.58
6,CN(Cc1cccc(F)c1)C(=O)CN1CCCC(Cn2cncn2)C1 (configuration not stated),16.73
7,CN(Cc1nc(Cc2cccc(C(F)(F)F)c2)no1)C1CCCCC1,113.9
8,COc1ccnc(CN(C)C(=O)CSc2nnc(N)s2)c1,0.9714
9,COCC(=O)Nc1cc(S(=O)(=O)C(F)(F)F)ccc1OC,4.656
10,NC(=O)CSc1nnc2[nH]c(=O)c3c(n12)CCCC3,2.529
11,Cc1ccc(NC(=O)c2ccc(N3CCCCC3)nn2)c(Cl)c1,-6.125
12,COc1ccccc1CN1C[C@@H](F)[C@@H](OCc2nc3cnccc3[nH]2)C1,-3.752
13,CC(C)CC(C)N(C)Cc1nnc(-c2ccco2)o1 (configuration not stated),9.065
14,NC(=O)N1CC(OCc2cccc3ccccc23)C1,-8.487
15,Cc1cccnc1CN1CCCCC1c1ccn2ccnc2n1 (configuration not stated),107.3
16,COCCN(CCOC)C(=O)c1ccc(Cn2nc(C)cc2C)cc1,-2.502

row,SMILES,Percent Effect [%]
1,CC(C)(C)CC(=O)N1CC[C@H]2NC(=O)N(Cc3ccccc3)C(=O)[C@H]21,-1.242
2,Cn1nnc2c1CCN(CC1CC1)C2COCC1CC1.O=C(O)C(F)(F)F (configuration not stated),12.72
3,COc1cc(CNC(=O)Nc2nnc(C(C)C)s2)ccn1,139
4,O=C(c1ccc(O)c(Cl)c1)N1C[C@@H](CN2CCCCCC2)[C@@H](CO)C1,-0.5835
5,COc1cc(Br)c(CNC2CCCNC2=O)cc1OC.Cl (configuration not stated),-7.392
6,CC(C)(CO)CNC(=O)c1ccnn1-c1ccc2ccccn12,-11.35
7,COc1ccccc1OCCCN1C(=O)CCNC1=O,100.1999
8,Cc1ccc(NC2CCN(C(=O)CCNc3ncccn3)CC2)nn1,111.7
9,Cc1ccc([C@H]2CN(CCO)C[C@@H]2NC(=O)CN2CCCCC2=O)o1,92.71
10,CC(=O)Nc1ccc(CNC(=O)CNCc2snnc2C)cc1,-4.998
11,CC(C(=O)O)N1CCc2onc(-c3ccc4c(c3)OCO4)c2C1 (configuration not stated),-4.68
12,O=C(c1cncc(Br)c1)N1CCCc2ccc(F)cc21,6.203
13,COc1coc(CN2CCCC(CCc3ccccc3F)C2)cc1=O (configuration not stated),19.37
14,Cn1c(=O)ccn(CC(=O)N2CCCC(n3cccn3)C2)c1=O (configuration not stated),-17.99
15,O=C1CCCN1CCN1CCCCC1Cn1cncn1 (configuration not stated),1.495
16,Cc1nc(CN2CC[C@@H]3O[C@@H](C(=O)N4CCOCC4)C[C@@H]32)cs1.O=C(O)C(F)(F)F,95.13
